Several values for one entry are separate records, joined by “and”; a condition that tells them apart may be missing. Identical values can stand only once. Results filed as inconclusive are left out. More than one record can exist for a structure, and the calls need not agree. Activity calls are given as the source filed them. How the source made its calls, unless noted: active means hit-call score of the fitted dose curve at least 0.9, where 1 is the maximum; inactive means score below 0.9.
Legend:
[1] = CCTE_Shafer_MEA_dev_firing_rate_mean: CCTE's Neural Network Formation Assay for Mean Firing Rate, Shafer Lab (AID 2284031);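 on AC50: curve fitted for loss of firing so AC50 reflects decreased mean firing rate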
Method in brief: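 Rat primary cortical neurons were seeded on multielectrode arrays and treated from plating through day 12, with redosing at each feed. Spontaneous spiking was recorded four times; mean firing rate AUC was fitted downward against DMSO.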

[2] = CCTE_Shafer_MEA_dev_per_burst_spike_percent: CCTE's Neural Network Formation Assay for Percent of Spikes in a Burst, Shafer Lab (AID 2284032);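 on AC50: fitted as a decrease in burst spike percentage below DMSO baseline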
Method in brief: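 Rat primary cortical neurons on 16-electrode MEA wells, dosed from plating day 0 for 12 days with renewal on DIV 5 and 9; spikes-in-bursts percentage averaged over bursting electrodes, collapsed as AUC across days 5, 7, 9, 12; loss direction versus DMSO.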

[3] = CCTE_Shafer_MEA_dev_active_electrodes_number: CCTE's Neural Network Formation Assay for Number of Active Electrodes, Shafer Lab (AID 2284040; active means hit-call score of the fitted dose curve at least 0.9, where 1 is the maximum;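 on AC50: potency for loss of active electrodes versus DMSO so lower counts are hits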)
Method in brief: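 Primary rat cortical neurons on 16-electrode MEA wells, exposed from day 0 through day 12 with compound renewed at DIV 5 and 9 feeds. Active electrodes (mean firing ≥5 spikes/min) counted at DIV 5, 7, 9, 12; trapezoidal AUC across days, loss-of-signal versus DMSO.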

[4] = CCTE_Shafer_MEA_dev_burst_rate: CCTE's Neural Network Formation Assay for Burst Rate, Shafer Lab (AID 2284042);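 on AC50: potency for loss of burst rate below DMSO control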
Method in brief: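 Cells plated, treated day 0; recorded DIV 5, 7, 9, 12; fed and re-treated DIV 5, 9. Endpoint: bursts per recording time, active-electrode well mean, trapezoidal AUC, fitted in decreasing direction against DMSO baseline.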

[5] = CCTE_Shafer_MEA_dev_bursting_electrodes_number: CCTE's Neural Network Formation Assay for Number of Bursting Electrodes, Shafer Lab (AID 2284043; active means hit-call score of the fitted dose curve at least 0.9, where 1 is the maximum;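 on AC50: potency is for loss of bursting electrodes relative to DMSO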)
Method in brief: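 Read-out is the per-well number of electrodes bursting at least once every 2 minutes, recorded on days 5, 7, 9 and 12 and collapsed by trapezoidal area under the curve. Cultures were primary rat cortical neurons on MEA plates, treated continuously from plating.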

[6] = CCTE_Shafer_MEA_dev_burst_duration_mean: CCTE's Neural Network Formation Assay for Mean Burst Duration, Shafer Lab (AID 2284045);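 on AC50: curve fitted for loss meaning shorter burst duration than DMSO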
Method in brief: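 Read-out: average first-to-last-spike interval within single-electrode bursts, averaged over bursting electrodes per well, then summarised as area under the curve across days 5, 7, 9 and 12. Developing rat cortical networks were exposed from day 0.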

[7] = CCTE_Shafer_MEA_dev_interburst_interval_mean: CCTE's Neural Network Formation Assay for Mean Interburst Interval, Shafer Lab (AID 2284046);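 further: well-mean interburst interval of bursting electrodes as AUC over four recording days; curve fitted for decrease in interburst interval relative to DMSO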
Method in brief: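 Developing rat cortical networks on 48-well MEAs receive compound from the day of plating. Burst intervals from each active electrode are averaged per well, and AUC over the recording days is fitted in the negative direction against DMSO.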

[8] = CCTE_Shafer_MEA_dev_network_spike_number: CCTE's Neural Network Formation Assay for Number of Network Spikes, Shafer Lab (AID 2284048);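 further: synchronized bursts across electrodes counted on days 5 7 9 12 and integrated as AUC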;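 on AC50: fit as a loss of signal meaning fewer network spikes than DMSO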
Method in brief: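 Developing networks of primary rat cortical neurons are treated over 12 days starting at plating, with media and compound fully replaced on DIV 5 and 9. Network spike counts from four recording days are integrated as trapezoidal AUC.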

[9] = CCTE_Shafer_MEA_dev_network_spike_peak: CCTE's Neural Network Formation Assay for Mean Number of Electrodes in Network Spike, Shafer Lab (AID 2284049);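 on AC50: fitted for loss of signal meaning fewer electrodes in network spikes than DMSO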
Method in brief: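 Rat cortical primary culture, 1.5 x 10^5 cells/well, 48-well MEA (16 electrodes/well). Dosing day 0 through DIV 12, full media/compound exchange DIV 5, 9. AxIS adaptive spike detection; AUC over days 5/7/9/12; loss-of-signal vs DMSO.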

DIO2 (gene 1734) = experiment: CCTE_GLTED_hDIO2: CCTE's human Deiodinase 2 (DIO2) Inhibition Assay, Great Lakes Toxicology and Ecology Division (GLTED) Lab (AID 2284050; active means hit-call score of the fitted dose curve at least 0.9, where 1 is the maximum)
Method in brief: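 hDIO2 enzyme + test chem, 3 h → free iodide from substrate; step 2: Sandell-Kolthoff (Ce IV reduction by As, iodide-catalysed), spectrophotometric read. Triplicate plates; DMSO = baseline.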

[10] = CCTE_Shafer_MEA_dev_network_spike_duration_std: CCTE's Neural Network Formation Assay for Standard Deviation of Network Spike Duration, Shafer Lab (AID 2284052);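 further: area under curve of spike duration SD across recording days 5 to 12; hits are decreases in network spike duration SD versus DMSO vehicle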
Method in brief: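 Read-out is the trapezoidal area-under-the-curve across recordings made on days 5, 7, 9 and 12, fitted in the negative direction against DMSO baseline. Neurons were primary rat cortical cells treated from day 0, with treatment renewed at each feed.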

[11] = CCTE_Shafer_MEA_dev_per_network_spike_spike_number_mean: CCTE's Neural Network Formation Assay for Mean Number of Spikes in a Network Spike, Shafer Lab (AID 2284053);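 on AC50: fitted as decrease in spikes per network spike relative to DMSO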
Method in brief: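 Continuous twelve-day exposure of developing rat cortical networks grown over 16 microelectrodes per well; spontaneous firing is captured at four time points, and the per-network-spike spike number is integrated over development by trapezoidal AUC.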

[12] = CCTE_Shafer_MEA_dev_per_network_spike_spike_percent: CCTE's Neural Network Formation Assay for Percent of Spikes in a Network Spike, Shafer Lab (AID 2284054)
Method in brief: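 Rat primary cortical cultures, 1.5 x 10^5 cells/well on MEA. Continuous compound exposure d0–12, medium/compound renewed DIV 5, 9. Network-spike spike % (0.05 s peak window), AUC over 4 recordings, DMSO baseline.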

DIO3 (gene 1735) = experiment: CCTE_GLTED_hDIO3: CCTE's human Deiodinase 3 (DIO3) Inhibition Assay, Great Lakes Toxicology and Ecology Division (GLTED) Lab (AID 2284055; active means hit-call score of the fitted dose curve at least 0.9, where 1 is the maximum;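 further: potency is for inhibition seen as loss of released iodide signal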)
Method in brief: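 Absorbance from the Sandell-Kolthoff reaction reports iodide released by human DIO3 during a 3-hour incubation with chemical. Inhibition scored as signal loss against DMSO controls.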

[13] = CCTE_Shafer_MEA_dev_LDH: CCTE's Lactate Dehydrogenase Assay for Cytotoxicity in the Neural Network Formation Assay, Shafer Lab (AID 2284068; active means hit-call score of the fitted dose curve at least 0.9, where 1 is the maximum;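 further: exposure for twelve days from plating with re-dosing on DIV 5 and 9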)
Method in brief: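 Cytotoxicity companion to network-formation recordings: rat cortical neurons received compound over 12 days of development, re-dosed at DIV 5 and 9 feeds. Viability was inferred from LDH enzyme activity relative to DMSO.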

[14] = CCTE_Deisenroth_AIME_384WELL_CTox_Inactive: Cytotoxicity Assessment (CTOX) in CCTE's 384-well Estrogen Receptor Transactivation Assay without AIME metabolic competence (metabolism negative), Deisenroth Lab (AID 2284039; active means hit-call score of the fitted dose curve at least 0.9, where 1 is the maximum;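 further: cell viability via live-cell protease substrate cleaved to fluorescent probe; cells exposed 24 h to medium preincubated 2 h with alginate-water beads without S9; loss of fluorescence signal means loss of viability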)
Method in brief: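 Metabolism-negative arm: chemicals (10-point, 0.002 - 200 uM) preincubated 2 h with alginate-water lids, medium moved onto VM7Luc4E2 cells for 24 h. Fluorescent live-cell protease readout; bidirectional curve fit.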

[15] = target: Estrogen receptor (Homo sapiens) (UniProt P03372); experiment: CCTE_Deisenroth_AIME_384WELL_LUC_Shift: CCTE's 384-well Estrogen Receptor Transactivation Assay with AIME metabolic competence data shift (ERTA luciferase; difference in metabolism positive and negative), Deisenroth Lab (AID 2284041);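 further: shift is response with S9 minus without S9 so positive means metabolism raised ER signal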
Method in brief: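 Test chemicals (0.002–200 uM, 10-point) were pre-incubated 2 h with alginate microspheres containing phenobarbital/beta-naphthoflavone-induced male Sprague Dawley rat liver S9 or water, then medium was transferred to VM7Luc4E2 cells for 24 h luciferase readout; shift = S9-positive minus S9-negative normalized response.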

[16] = target: Estrogen receptor (Homo sapiens) (UniProt P03372); experiment: CCTE_Deisenroth_AIME_384WELL_LUC_Active: CCTE's 384-well Estrogen Receptor Transactivation Assay with AIME metabolic competence (ERTA luciferase; metabolism positive), Deisenroth Lab (AID 2284030; active means hit-call score of the fitted dose curve at least 0.9, where 1 is the maximum)
Method in brief: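 VM7Luc4E2 breast cells were given, for 24 hours, medium pre-incubated for 2 hours with parent chemical (0.002-200 uM, 10 concentrations) and alginate-encapsulated phenobarbital/beta-naphthoflavone-induced rat hepatic S9. Luciferase gain of signal was fitted against 17beta-estradiol; n=4 or more.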

[17] = target: Estrogen receptor (Homo sapiens) (UniProt P03372); experiment: CCTE_Deisenroth_AIME_384WELL_LUC_Inactive: CCTE's 384-well Estrogen Receptor Transactivation Assay without AIME metabolic competence (ERTA luciferase; metabolism negative), Deisenroth Lab (AID 2284038; active means hit-call score of the fitted dose curve at least 0.9, where 1 is the maximum;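 further: VM7Luc4E2 breast cells given medium preincubated 2 h with S9-free microspheres; hits raise estrogen receptor luciferase signal so potencies reflect agonists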)
Method in brief: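 Metabolism-negative mode: chemicals (10-point, 0.002–200 uM) held 2 h with alginate-water microspheres, then conditioned medium applied to VM7Luc4E2 cells for 24 h. Luciferase induction referenced to 17beta-estradiol.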

Measured: AC50

Estrogen receptor (Homo sapiens), sequence (P03372 whole entry, looked up): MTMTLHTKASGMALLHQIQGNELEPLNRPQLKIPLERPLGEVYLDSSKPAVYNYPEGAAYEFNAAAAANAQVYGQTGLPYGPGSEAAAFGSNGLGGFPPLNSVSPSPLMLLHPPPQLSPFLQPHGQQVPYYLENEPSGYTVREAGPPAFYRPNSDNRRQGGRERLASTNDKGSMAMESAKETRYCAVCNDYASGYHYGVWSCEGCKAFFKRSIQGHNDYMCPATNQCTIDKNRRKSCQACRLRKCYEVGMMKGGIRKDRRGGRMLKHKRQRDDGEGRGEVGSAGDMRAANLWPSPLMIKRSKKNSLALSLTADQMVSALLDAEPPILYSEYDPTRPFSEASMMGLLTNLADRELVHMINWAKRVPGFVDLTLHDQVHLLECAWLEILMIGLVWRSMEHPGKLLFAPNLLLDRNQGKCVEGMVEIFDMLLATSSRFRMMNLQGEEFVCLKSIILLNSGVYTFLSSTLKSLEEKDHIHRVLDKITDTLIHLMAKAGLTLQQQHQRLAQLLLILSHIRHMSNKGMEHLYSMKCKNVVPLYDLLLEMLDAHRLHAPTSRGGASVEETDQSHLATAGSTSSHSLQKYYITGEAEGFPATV

CS(=O)(=O)c1ccc(C(=O)C2C(=O)CCCC2=O)c([N+](=O)[O-])c1
active: DIO2 (gene 1734) 24.8 µM | DIO3 (gene 1735) 46.3 µM
not listed: [14] | [15] | [16] | [17]
inactive: all other assays above

CCCCC(O)(Cn1cncn1)c1ccc(Cl)cc1Cl (configuration not stated)
active: [14] 100 µM
inactive: [15]

CCCN(CC)CC1COC2(CCC(C(C)(C)C)CC2)O1 (configuration not stated)
active: [1] 0.066 µM | [2] 0.335 µM | [3] 0.246 µM | [4] 0.136 µM | [5] 0.223 µM | [6] 0.157 µM | [7] 0.325 µM | [8] 0.0933 µM | [9] 0.305 µM | [10] 0.0662 µM | [11] 0.272 µM | [12] 0.266 µM | [13] 0.168 µM

COP(=O)(OC)O/C(C)=C/C(=O)N(C)C
not listed: [5] | DIO2 (gene 1734) | DIO3 (gene 1735) | [14] | [15] | [16] | [17]
inactive: all other assays above

CCOc1nc(C(Cl)(Cl)Cl)ns1
inactive: [16] | [17] | [15]

CC1(C)C(C(=O)OC(C#N)c2cccc(Oc3ccccc3)c2)C1(C)C (configuration not stated)
active: [2] 12.6 µM | [3] 19 µM | [5] 15.4 µM | [8] 0.515 µM | [9] 13.5 µM | [11] 10 µM | [12] 4.54 µM | [13] 17.8 µM
inactive: [1] | [4] | [6] | [7] | [10]

COC(=O)N(C(=O)N1CO[C@@]2(C(=O)OC)Cc3cc(Cl)ccc3C2=N1)c1ccc(OC(F)(F)F)cc1
active: [2] 23.1 µM | [3] 21.2 µM | [5] 15 µM | [9] 25.9 µM | [12] 15 µM | [13] 7.61 µM
not listed: DIO2 (gene 1734) | DIO3 (gene 1735) | [16] | [17]
inactive: all other assays above

OC(c1ccc(Cl)cc1)(c1ccc(Cl)cc1)C(Cl)(Cl)Cl
active: DIO2 (gene 1734) 76.4 µM | DIO3 (gene 1735) 15.8 µM

CCCCOCN(C(=O)CCl)c1c(CC)cccc1CC
inactive: [15]
active: DIO2 (gene 1734) 17.6 µM | DIO3 (gene 1735) 37.6 µM

COC(=O)NS(=O)(=O)c1ccc(N)cc1
inactive: [16] | [17] | [15]

O=C1C2CC=CCC2C(=O)N1SC(Cl)(Cl)Cl (configuration not stated)
inactive: [1] | [3] | [4] | [6] | [7] | [8] | [10] | [11] | [12]
active: [2] 16.7 µM and 15.7 µM | [3] 9.85 µM | [5] 9.85 µM and 1.97 µM | [7] 9.95 µM | [9] 9.85 µM and 16.2 µM | [11] 9.85 µM | [12] 15.6 µM | [13] 15.9 µM and 13.8 µM

COc1ccc(-c2ccccc2)cc1NNC(=O)OC(C)C
inactive: [17] | [15]
active: [14] 77.9 µM

CCNC(=O)NC(=O)C(C#N)=NOC
not listed: DIO2 (gene 1734) | DIO3 (gene 1735) | [14] | [15] | [16] | [17]
inactive: all other assays above

CCCCC(C#N)(Cn1cncn1)c1ccc(Cl)cc1 (configuration not stated)
inactive: [15]

Cc1nc(N(C)C)nc(OC(=O)N(C)C)c1C
active: DIO2 (gene 1734) 44.6 µM | DIO3 (gene 1735) 10 µM

— PubChem BioAssay (EPA / NIEHS)
